PubChem BioAssay
The source made the active and inactive calls. Unless noted, no rule for the calls is given here.

Columns and labels:
[1] = tested on: Wnt5a (protein binding on small-molecule microarray); assay: Wnt5a binders on small-molecule microarray, primary screen, biophysical, 635/667 nm fluorescence (AID 1142); conditions: 635 nm fluorescence, higher = more signal;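 also: fluorescence read at 667 nm with signal to noise per printed feature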
[2] = cell viability in Huh7 cells, primary screen, cytotoxicity control for HCV replication inhibitor project, CellTiter-Glo luminescence, basal, 48 h (AID 1143); conditions: Huh7 HCV replicon, higher = more signal, called active from +8 up or from −8 down;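 also: Huh7 hepatoma cells carrying a hepatitis C replication reporter with no stimulus; test concentration not given here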
[3] = P. aeruginosa biofilm formation inhibitors, primary screen, PAO1 strain, BacTiter-Glo luminescence, LB-PBS (AID 1144); conditions: 12 h, higher = more signal
[4] = CREB reporter modulators without forskolin, primary screen, cell-based, PC12, CRE-LacZ reporter, unstimulated (AID 1145); conditions: no forskolin, luminescence, 4.5 h, higher = more signal, called active from +8 up or from −8 down
[5] = CREB reporter modulators under forskolin, primary screen, cell-based, PC12, CRE-LacZ reporter, forskolin-stimulated (AID 1146); conditions: luminescence, 4.5 h, higher = more signal, called active from +8 up or from −8 down;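 also: PC12 cells with 6xCRE LacZ reporter stimulated by forskolin 10 µM; beta-galactosidase reporter signal reflecting CREB driven transcription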
[6] = biological target: Streptavidin (Streptomyces avidinii) (UniProt P22629); assay: streptavidin binders on small-molecule microarray, primary screen, artefact control for SMM compound annotation, biophysical, 635/667 nm fluorescence (AID 1147); conditions: streptavidin binding, higher = more signal;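 also: signal reflects streptavidin binding to arrayed compounds as a control protein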
[7] = small-molecule binders of probe aInhba, primary screen, biochemical, small-molecule microarray, 635/667 nm fluorescence (AID 1148); conditions: higher = more signal;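 also: score merges 667nm spot fluorescence with signal-to-noise for antibody binding to printed compounds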
Torsin-1A (Homo sapiens) [8] = biological target: Torsin-1A (Homo sapiens) (UniProt O14656); assay: torsin A binders from cell lysate, primary screen, small-molecule microarray, wild-type, 635/667 nm (AID 1149); conditions: COS7 hTOR1A-WT lysate, 635 nm fluorescence, higher = more signal
Torsin-1A (Homo sapiens) [9] = biological target: Torsin-1A (Homo sapiens) (UniProt O14656); assay: small-molecule binders of mutant TOR1A in lysate, primary screen, cell lysate, small-molecule microarray, COS7 lysate, 635/667 nm fluorescence (AID 1150); conditions: COS7 hTOR1A mutant lysate, 635 nm fluorescence, higher = more signal;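 also: score pools 667 nm emission and signal to noise measuring lysate protein binding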
[10] = tested on: Sonic hedgehog protein (Shh); assay: small-molecule binders of Shh protein, primary screen, biochemical, small-molecule microarray, 635/667 nm fluorescence (AID 1151); conditions: small-molecule microarray binding, 635 nm fluorescence; higher = more signal;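 also: Shh protein binding to compounds spotted on small-molecule microarray slides; score combines spot fluorescence intensity with signal-to-noise across triplicate slides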
[11] = E. coli DRC41 culture turbidity changes, primary screen, E. coli filamentation inducer project, strain DRC41, OD650, 48 h (AID 1152);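 also: E. coli MC1000 strain DRC41 lacking acrAB efflux pump and sulA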; conditions: E. coli DRC41 (acrAB sulA), higher = more signal, called active from +8 up or from −8 down
[12] = small-molecule binders of probe aLefty1, primary screen, biochemical, small-molecule microarray, 635/667 nm fluorescence (AID 1153); conditions: higher = more signal;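 also: score merges spot fluorescence with signal-to-noise ratio from the scanned slide images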
[13] = PSAC antagonists in infected red cells, primary screen, cell-based, P. falciparum Indochina, OD700, 1 h (AID 1154); conditions: P. falciparum Indochina infected RBC osmotic lysis, higher = more signal, called active from +8 up or from −8 down
[14] = PSAC antagonists in infected red cells, primary screen, cell-based, P. falciparum Indochina, OD700, 2 h (AID 1155);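 also: lysis reports solute entry through the parasite surface anion channel PSAC; channel blockers reduce lysis of infected cells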; conditions: P. falciparum Indochina infected erythrocytes, osmotic lysis OD700; higher = more signal, called active from +8 up or from −8 down
[15] = osmotic lysis modulators in infected erythrocytes, primary screen, PSAC antagonist project, cell-based, P. falciparum Indochina, OD700, 3 h (AID 1156); conditions: higher = more signal, called active from +8 up or from −8 down
[16] = PSAC antagonists in infected red cells, primary screen, cell-based, P. falciparum Indochina, OD700, 18 h (AID 1157); conditions: P. falciparum Indochina infected erythrocytes, osmotic lysis OD700, 18 h; higher = more signal, called active from +8 up or from −8 down
[17] = modulators of S6 phosphorylation in cells, primary screen, cell-based, A549, cytoblot, luminescence, serum-stimulated (AID 1158); conditions: A549 phospho-S6 cytoblot, 5 h, higher = more signal;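 also: serum-stimulated A549 lung adenocarcinoma cells; signal is phosphorylated S6 detected by cytoblot immunostaining with HRP secondary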
[18] = biological target: NADPH oxidase 2 (Homo sapiens) (UniProt P04839); assay: NOX2-dependent H2O2 signal modulators, primary screen, NOX inhibitor project, cell-based, HEK293-NOX2, PMA-stimulated, Amplex Red fluorescence (AID 1159); conditions: 45 min, higher = more signal, called active from +8 up or from −8 down; also: test concentration not given here
[19] = biological target: NADPH oxidase 4 (Homo sapiens) (UniProt Q9NPH5); assay: NOX4-dependent H2O2 signal modulators, primary screen, NOX inhibitor project, cell-based, HEK293-NOX4, tetracycline-induced, Amplex Red fluorescence (AID 1160); conditions: 45 min, higher = more signal, called active from +8 up or from −8 down
[20] = biological target: NADPH oxidase 5 (Homo sapiens) (UniProt Q96PH1); assay: NOX5-dependent H2O2 signal modulators, primary screen, NOX inhibitor project, cell-based, HEK293-NOX5, Amplex Red fluorescence (AID 1161); conditions: HEK293-NOX5, ionomycin, 45 min, higher = more signal
Chain of NADPH oxidase 5 (Homo sapiens) (Q96PH1 whole entry, looked up): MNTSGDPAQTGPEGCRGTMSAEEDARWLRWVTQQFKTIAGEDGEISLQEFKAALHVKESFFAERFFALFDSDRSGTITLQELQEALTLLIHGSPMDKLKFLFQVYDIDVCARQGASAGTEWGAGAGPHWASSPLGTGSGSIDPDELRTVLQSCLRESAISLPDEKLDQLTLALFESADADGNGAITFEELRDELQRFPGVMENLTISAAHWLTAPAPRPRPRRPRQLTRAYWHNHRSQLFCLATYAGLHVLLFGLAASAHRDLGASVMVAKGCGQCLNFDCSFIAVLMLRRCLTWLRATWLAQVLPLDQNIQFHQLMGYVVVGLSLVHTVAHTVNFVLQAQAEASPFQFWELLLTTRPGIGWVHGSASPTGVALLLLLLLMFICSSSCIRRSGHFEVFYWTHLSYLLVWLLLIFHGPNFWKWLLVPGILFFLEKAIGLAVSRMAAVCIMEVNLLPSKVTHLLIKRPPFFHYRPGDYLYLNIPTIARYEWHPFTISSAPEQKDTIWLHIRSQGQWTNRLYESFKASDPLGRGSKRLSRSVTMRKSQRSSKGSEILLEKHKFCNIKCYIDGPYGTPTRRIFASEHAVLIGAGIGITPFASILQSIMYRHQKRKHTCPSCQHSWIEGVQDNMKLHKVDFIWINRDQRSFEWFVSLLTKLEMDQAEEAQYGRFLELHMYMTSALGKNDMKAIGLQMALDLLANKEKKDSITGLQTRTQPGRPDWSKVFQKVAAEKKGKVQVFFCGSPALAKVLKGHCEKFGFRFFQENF

Chain of Streptavidin (Streptomyces avidinii) (P22629 whole entry, looked up): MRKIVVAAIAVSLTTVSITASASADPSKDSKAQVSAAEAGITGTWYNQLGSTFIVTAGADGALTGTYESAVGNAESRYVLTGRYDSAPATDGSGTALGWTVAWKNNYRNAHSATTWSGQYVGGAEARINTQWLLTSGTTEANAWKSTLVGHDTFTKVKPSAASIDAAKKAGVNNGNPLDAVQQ
Chain of Torsin-1A (Homo sapiens) (O14656 whole entry, looked up): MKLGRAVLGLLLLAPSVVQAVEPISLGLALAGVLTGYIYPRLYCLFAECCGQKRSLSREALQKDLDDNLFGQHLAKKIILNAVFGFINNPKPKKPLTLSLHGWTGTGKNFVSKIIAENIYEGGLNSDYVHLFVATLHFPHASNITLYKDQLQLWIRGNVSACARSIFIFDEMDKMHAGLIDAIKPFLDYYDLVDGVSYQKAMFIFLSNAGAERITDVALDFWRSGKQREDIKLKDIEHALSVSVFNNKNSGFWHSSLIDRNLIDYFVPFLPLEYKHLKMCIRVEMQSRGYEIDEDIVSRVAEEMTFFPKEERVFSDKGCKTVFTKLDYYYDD
Chain of NADPH oxidase 2 (Homo sapiens) (P04839 whole entry, looked up): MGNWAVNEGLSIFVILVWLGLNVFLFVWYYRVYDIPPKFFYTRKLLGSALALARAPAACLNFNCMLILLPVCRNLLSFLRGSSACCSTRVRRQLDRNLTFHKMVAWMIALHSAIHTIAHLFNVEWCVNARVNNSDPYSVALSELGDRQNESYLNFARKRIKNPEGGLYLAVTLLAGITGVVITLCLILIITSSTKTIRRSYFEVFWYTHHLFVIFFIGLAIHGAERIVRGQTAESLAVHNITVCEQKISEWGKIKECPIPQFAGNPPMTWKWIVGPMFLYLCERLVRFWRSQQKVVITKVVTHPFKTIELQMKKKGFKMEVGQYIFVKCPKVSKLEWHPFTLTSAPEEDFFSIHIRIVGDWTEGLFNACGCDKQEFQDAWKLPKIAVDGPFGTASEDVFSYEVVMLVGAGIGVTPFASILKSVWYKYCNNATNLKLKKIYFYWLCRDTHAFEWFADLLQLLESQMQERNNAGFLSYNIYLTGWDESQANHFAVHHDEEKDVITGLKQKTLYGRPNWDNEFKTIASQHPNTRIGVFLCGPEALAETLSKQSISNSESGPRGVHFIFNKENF
Chain of NADPH oxidase 4 (Homo sapiens) (Q9NPH5 whole entry, looked up): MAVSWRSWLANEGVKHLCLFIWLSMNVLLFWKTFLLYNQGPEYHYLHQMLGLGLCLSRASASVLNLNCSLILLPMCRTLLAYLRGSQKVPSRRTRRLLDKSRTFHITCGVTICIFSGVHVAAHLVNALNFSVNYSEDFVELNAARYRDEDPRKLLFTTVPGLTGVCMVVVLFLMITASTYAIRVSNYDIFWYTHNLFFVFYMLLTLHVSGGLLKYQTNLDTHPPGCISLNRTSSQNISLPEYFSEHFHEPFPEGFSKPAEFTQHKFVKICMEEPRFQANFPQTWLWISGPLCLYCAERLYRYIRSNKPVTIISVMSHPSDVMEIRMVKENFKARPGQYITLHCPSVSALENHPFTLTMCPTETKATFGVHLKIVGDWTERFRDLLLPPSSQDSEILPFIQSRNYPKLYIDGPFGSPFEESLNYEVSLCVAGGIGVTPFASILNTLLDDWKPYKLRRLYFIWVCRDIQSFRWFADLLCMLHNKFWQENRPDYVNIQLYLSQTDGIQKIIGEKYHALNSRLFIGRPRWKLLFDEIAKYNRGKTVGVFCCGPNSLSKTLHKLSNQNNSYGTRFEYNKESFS

| Compound | composite z-score [1] | z-score [2] | z-score [3] | z-score [4] | z-score [5] | composite z-score [6] | composite z-score [7] | composite z-score (Torsin-1A (Homo sapiens) [8]) | composite z-score (Torsin-1A (Homo sapiens) [9]) | composite z-score [10] | z-score [11] | composite z-score [12] | z-score [13] | z-score [14] | z-score [15] | z-score [16] | z-score [17] | z-score [18] | z-score [19] | z-score [20] |
| --- | --- | --- | --- | --- | --- | --- | --- | --- | --- | --- | --- | --- | --- | --- | --- | --- | --- | --- | --- | --- |
| CCc1cccc(NC(=O)O[C@H]2[C@H](OC(=O)Nc3ccccc3-c3ccccc3)[C@@H](OC(=O)Nc3ccccc3-c3ccccc3)[C@@H](OC)O[C@@H]2CO)c1 | 0.729 | -6.04 (inactive) | -0.0932 (inactive) | -0.655 (inactive) | -0.756 (inactive) | 0.751 | -0.0087 | 1.19 | 1.64 | 0.203 | -1.5 (inactive) | 0.419 | 3.37 (inactive) | 0.995 (inactive) | -0.975 (inactive) | 1.31 (inactive) | -0.84 | -5.54 (inactive) | -1.18 (inactive) | -1.13 |
| CCOC(=O)C[C@H]1[C@H](OC(=O)c2ccc(C(=O)c3ccccc3)cc2)[C@@H](NC(=O)CC(C)C)c2cc(OCCCO)ccc2N1C(=O)c1ccc2ccccc2n1 | 0.188 | -0.772 (inactive) | -1.04 (inactive) | 0.469 (inactive) | -0.23 (inactive) | 1.22 | -0.003 | 0.396 | 0.15 | 1.27 | 1.66 (inactive) | -0.0518 | 3.64 (inactive) | 0.582 (inactive) | 0.0206 (inactive) | -0.135 (inactive) | 0.276 | -1.46 (inactive) | 0.892 (inactive) | 0.97 |
| C=CC[C@@]1(C(=O)NCCN2CCOCC2)N=C(c2ccc(OCCCO)cc2)O[C@@H]1c1ccccc1N=[N+]=[N-] | 0.298 | -1.56 (inactive) | 0.45 (inactive) | 0.185 (inactive) | -0.461 (inactive) | 0.236 | -0.0093 | -0.0075 | 0.416 | -0.203 | 0.301 (inactive) | 0.144 | 31.2 (active) | 31.8 (active) | 2.48 (inactive) | 2.95 (inactive) | -0.291 | -1.67 (inactive) | 0.0137 (inactive) | -1.73 |
| C[N+](C)(C)CCCC[C@@H]1NC(=O)[C@H]2C[C@@H](C(=O)NCCCCCCNC(=O)CS)[C@@H](c3cccc(OCCO)c3)N2C1=O | -0.298 | 0.2 (inactive) | -0.635 (inactive) | -0.683 (inactive) | 0.0114 (inactive) | -0.667 | -0.21 | -0.182 | -0.14 | -0.396 | 0.415 (inactive) | 0.0774 | 3.29 (inactive) | 0.679 (inactive) | 1.8 (inactive) | 0.0805 (inactive) | 0.0934 | 1.18 (inactive) | 0.639 (inactive) | 1.24 |
